# From PubChem
# Hits are enriched below; roughly 10% of the tested compounds scored in any of these assays.
# 3T3 cytotox = kills NIH 3T3 cells; NIH 3T3 viability, CellTiter-Glo ATP luminescence, 48-72 h; Potency, µM (titrated, usually from 96.7 µM), usual class: inhibitors; 94,000 tested, 4.3% active; AID 1345082; note: nearly all actives have a fitted effect of over 55% in size
#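 Mouse fibroblast NIH 3T3 cells, 400 per well, received compound via pintool and were incubated for 48 or 72 hr prior to CellTiter-Glo ATP luminescence measurement.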
# hNpr1 antagonist = human Npr1 receptor antagonism; P16066; 76,000 tested, 1.6% active; AID 1347048; Potency, µM (top dose mostly 46.3 µM), hits mostly inhibitors; HEK293 hNpr1 GloSensor cGMP, ANP-stimulated luminescence; calls by dose curve; note: nearly all actives have a fitted effect of over 60% in size
#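 Compound pre-incubated 30 min at room temperature on GloSensor-loaded HEK293 cells stably carrying hNpr1 and the pGS-40F cGMP biosensor. Stimulation uses hNppA at 0.1 nM final; luminescence is taken at baseline and 20 min post-agonist.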
# GPT2 inhibitor = blocks human glutamate pyruvate transaminase 2; Potency, µM (titrated, usually from 57.7 µM), actives largely listed as inhibitors; 100,000 tested, 0.25% active; Recombinant GPT2, coupled pyruvate oxidase/HRP Amplex Red fluorescence; note: nearly all actives have a fitted effect of over 60% in size
#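 GPT2 10ng/uL, a-KG 250uM, L-Ala 2mM, HEPES pH7.5 + 0.0001% Tween; 30 min RT. Then Amplex mix (PO/HRP/ThPP), 30 min RT dark, fluorescence. AOA 50uM used as positive control.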
# FLuc inh = inhibitors of firefly (Photinus pyralis) luciferase. P08659. purified P. pyralis luciferase, luminescence, biochemical. Potency, µM (highest dose often 115 µM), usual class: inhibitors. 76,000 tested, 2.5% active. AID 1347043; note: nearly all actives have a fitted effect of over 65% in size
# Target sequence (P08659 whole entry, looked up): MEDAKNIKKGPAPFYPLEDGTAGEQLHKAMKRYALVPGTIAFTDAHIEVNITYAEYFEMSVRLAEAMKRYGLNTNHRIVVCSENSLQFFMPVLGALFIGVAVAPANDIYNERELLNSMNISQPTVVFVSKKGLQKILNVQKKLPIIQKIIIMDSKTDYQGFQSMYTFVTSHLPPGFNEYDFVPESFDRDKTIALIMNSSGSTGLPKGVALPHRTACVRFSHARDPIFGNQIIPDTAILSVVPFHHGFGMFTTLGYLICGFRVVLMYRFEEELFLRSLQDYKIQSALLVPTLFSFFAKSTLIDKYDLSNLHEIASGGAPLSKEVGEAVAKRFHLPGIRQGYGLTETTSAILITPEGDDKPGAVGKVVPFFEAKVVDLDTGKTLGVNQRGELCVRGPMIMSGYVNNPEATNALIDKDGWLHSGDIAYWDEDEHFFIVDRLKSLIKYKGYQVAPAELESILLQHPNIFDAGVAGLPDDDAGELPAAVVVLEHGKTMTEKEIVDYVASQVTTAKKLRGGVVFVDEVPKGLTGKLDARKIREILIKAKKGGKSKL
#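 FLuc 10nM, D-luciferin 10uM, ATP 10uM, Mg acetate 10mM, Tris acetate pH 7.5, Tween/BSA; cpd qHTS; enzyme added last; CCD luminescence.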
# HEK cytotox = kills HEK 293 cells. Potency, µM (highest dose often 115 µM), usual class: inhibitors. HEK 293 viability, ATP luminescence (CellTiter-Glo), 48-72 h. 94,000 tested, 6.6% active; note: nearly all actives have a fitted effect of over 60% in size
#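 Read-out: CellTiter-Glo ATP luminescence. Cells: HEK 293, 250 cells/well. Exposure: 48 or 72 hr, 37 degree Celsius.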
# Npr1 antag conf = confirmation of human Npr1 natriuretic peptide receptor antagonists. shares compounds with hNpr1 antagonist. HEK293 hNpr1 cGMP GloSensor luminescence, ANP-stimulated. 1,400 tested, 76% active. Potency, µM (titrated, usually from 57.6 µM), hits mostly inhibitors; calls by dose curve; note: nearly all actives have a fitted effect of over 70% in size
# NPR2 antag = hNpr2 antagonism, selectivity versus Npr1; shares compounds with hNpr1 antagonist; HEK293 hNpr2 GloSensor cGMP luminescence, CNP-stimulated; Potency, µM (titrated, usually from 57.6 µM), most hits filed as inhibitors; 1,400 tested, 67% active; AID 1347046; calls by dose curve; note: nearly all actives have a fitted effect of over 70% in size
# FLuc counter = inhibits firefly luciferase, false Npr1 antagonist flag | Potency, µM (highest dose often 57.6 µM), most hits filed as inhibitors | 1,400 tested, 0.7% active | purified FLuc enzyme, luminescence, Km substrate | shares compounds with hNpr1 antagonist
# GloSensor cGMP = counter-screen for Npr1 antagonists: GloSensor control cell line; shares compounds with hNpr1 antagonist; HEK293 GloSensor cGMP, SNP-stimulated, luminescence; Potency, µM (titrated, usually from 57.6 µM), most hits filed as inhibitors; 1,400 tested, 69% active; calls by dose curve; note: nearly all actives have a fitted effect of over 70% in size
# Hits are given with their value; – = inactive; ? = inconclusive; · = no result given; [ ] = dose if it differs, or a comment. Unless noted, calls come from the whole dose curve; as a rule, active = well fitted curve in the direction sought with a large enough effect; inconclusive = small, poorly fitted or top-dose-only effect, or another doubt; inactive = no such curve, though single readings can be large; an effect the other way counts as inactive or inconclusive.
SMILES,3T3 cytotox,hNpr1 antagonist,GPT2 inhibitor,FLuc inh,HEK cytotox,Npr1 antag conf,NPR2 antag,FLuc counter,GloSensor cGMP
COc1c[nH]c(CN2CCCC(Nc3ccc(C(C)C)cc3)C2)cc1=O (stereo unspecified),?,?,–,–,?,22µM,19µM,–,22µM
Cc1cc(F)cc(CN2CCc3nc(C(=O)NCC4CC4)oc3CC2)c1,?,22µM,–,–,?,31µM,28µM,–,28µM
Cc1ncccc1-c1nc2cc(C(=O)N3CCCCC3)ccc2o1,?,·,–,·,?,·,·,·,·
CC(C)CN1C(=O)c2cccn2CC1C(=O)O (stereo unspecified),–,–,–,–,–,·,·,·,·
Cc1nc(C)c(CC(=O)N2CCCC(C)(Cc3ccc4c(c3)OCO4)C2)s1 (stereo unspecified),–,14µM,–,–,28µM,19µM,22µM,–,17µM
COc1ccc(C(=O)N2CCC3(CC2)N=C(c2ccc(Cl)cc2)NO3)cc1OC,–,11.2µM,–,–,?,10.9µM,12.2µM,–,9.68µM
CC(=O)Nc1ccc(CN2CCC3(Cc4ccccc4CN(C(C)=O)C3)C2)cc1 (stereo unspecified),–,·,–,·,–,·,·,·,·
COc1ccc(-c2cnc3[nH]cc(CC(=O)Nc4cccc(N(C)C)c4)c3c2)cc1,?,?,–,–,?,?,?,–,–
CC(C)c1noc(-c2cn(C3CCN(C(=O)c4ccc(OC(F)(F)F)cc4)C3)nn2)n1 (stereo unspecified),?,14µM,–,–,?,14µM,19µM,–,15µM
COc1cccc(C(=O)N2CCc3onc(-c4cccc(F)c4)c3C2)c1OC,?,10µM,–[11.5 µM],–,20µM,21.7µM,21.7µM,–,19.3µM
COc1ccc(-c2noc(CC3CCN(C(=O)c4ccc(OC)c(OC)c4)CC3)n2)cc1,?,3.55µM,–,–,?,6.85µM,6.85µM,–,5.44µM
O=C(NC1CCCCC1)N1CCC(CCc2nc(C3CCOCC3)no2)CC1,?,·,–,·,?,·,·,·,·
COc1ccc(F)cc1-c1cccc(C(=O)NCCN[S+](=O)([O-])c2ccc(C)cc2)c1,?,·,–,·,?,·,·,·,·
COc1cccc(CC(=O)N2CCC(C3CCN(C(C)=O)CC3)C2)c1 (stereo unspecified),–,·,–,·,–,·,·,·,·
COc1ccc(NC(=O)C2CCc3nnc(C4CC4)n32)cc1 (stereo unspecified),–,·,–,·,–,·,·,·,·
Cc1ccc(S(=O)(=O)N[C@H]2C[C@@H](c3nc(-c4ccccc4)no3)N(C)C2)cc1,–,–,–,?,?,·,·,·,·
CN1CCC2(Cc3ccccc3CN(C(=O)Cc3cccc(Cl)c3)C2)C1 (stereo unspecified),?,·,–,·,?,·,·,·,·
Cc1ccc(OCC(=O)N2CCC(Cc3nc(-c4ccccc4)no3)CC2)cc1,?,12.6µM,–,–,39.8µM,15.3µM,15.3µM,–,12.2µM
Fc1ccc(-c2cc(CC3(NCc4ccc5c(c4)OCO5)COC3)no2)cc1,?,–,–,–,?,·,·,·,·
CSc1cccc(NC(=O)Cn2c(N3CCC(C)CC3)nc(C)cc2=O)c1,11µM,11µM,–,–,11µM,12µM,14µM,–,9.7µM
CCOc1ccc(CN2CCN(c3nc4ccccc4o3)CC2CCO)cc1 (stereo unspecified),–,14.1µM,–[11.5 µM],–,35.5µM,21.7µM,24.3µM,–,21.7µM
COc1ccc(C2Cn3nnc(C(=O)N4CCN(C(=O)Cc5ccc(F)cc5)CC4)c3CO2)cc1 (stereo unspecified),–,8.9µM,–,–,?,14µM,15µM,–,14µM
Cc1ccc(S(=O)(=O)NC[C@H]2O[C@H](Cc3cc(-c4cccc(O)c4)on3)CC[C@@H]2O)cc1,?,?,?,–,?,?,?,?,?
CC(C)C[C@H](CO)NC(=O)C[C@@H]1c2nc(NC(=O)CC(C)(C)C)sc2C[C@@H]2[C@](C)(CO)[C@H](O)CC[C@]21C,–,–,–,–,–,·,·,·,·
COC(=O)CNC(=O)c1ccc2nnc(Cc3ccc(OC)cc3)n2c1,–,·,–,·,–,·,·,·,·
SMILES,3T3 cytotox,hNpr1 antagonist,GPT2 inhibitor,FLuc inh,HEK cytotox,Npr1 antag conf,NPR2 antag,FLuc counter,GloSensor cGMP
F[C@@H]1CN(C2CCOCC2)C[C@@H]1OCc1nc2ccccc2o1,–,–,–,–,–,·,·,·,·
COc1ccc(C2Cn3nnc(C(=O)N4CCN(C(=O)c5ccc(F)cc5)CC4)c3CO2)cc1 (stereo unspecified),–,?,–,–,?,21.7µM,?,–,21.7µM
O=C(c1nnn2c1COC(c1ccc(Cl)cc1)C2)N1CCN(C(=O)c2c(F)cccc2F)CC1 (stereo unspecified),?,?,–,–,?,?,?,–,?
O=C(NCCCc1ccccc1)C1CCN(c2cc(C(F)(F)F)ncn2)CC1,?,11µM,–,–,?,22µM,19µM,–,11µM
Cn1ccc2c(C(=O)NCc3cccnc3)nc(-c3cccc4cc[nH]c34)cc21,?,?,?,–,?,?,?,–,–
Cc1cc(C)cc(-c2ccc(CN3CCCC(NC(=O)NC(C)C)C3)cc2)c1 (stereo unspecified),–,·,–,·,–,·,·,·,·
COc1ccc(CN2C[C@@H]3C(=O)N(Cc4ccc5c(c4)OCO5)C(=O)[C@@H]3C2)cc1OC,–,14.1µM,–,–,?,17.2µM,19.3µM,–,12.2µM
CC(C)Cc1cn(CC2CCCN(C(=O)NC3CCCCCC3)C2)nn1 (stereo unspecified),?,10µM,–,–,?,17µM,17µM,–,12µM
Cc1cccc(C)c1-c1cc(C(=O)NCc2cccc(Cl)c2)c2cnn(C)c2n1,?,·,–,·,?,·,·,·,·
O=C(c1cccc(-c2ccccn2)c1)N1CCN(C(=O)c2ccccc2F)CC1,–,·,–,·,?,·,·,·,·
O=C1CCN(CC(O)Cc2ccccc2)c2ccccc2CCN1Cc1ccccc1 (stereo unspecified),?,·,–,·,?,·,·,·,·
Cc1ccc(C2Cn3nnc(C(=O)N4CCC(C(=O)NC(C)c5ccccc5)CC4)c3CO2)cc1 (stereo unspecified),–,–,–,?,–,·,·,·,·
CN1CCC(Oc2ccc(C(=O)NCCc3ccncc3)cn2)CC1,–,–,–,–,–,·,·,·,·
Oc1cccc(-c2cc(C[C@@H]3CC[C@H](O)[C@@H](CNC4CCC4)O3)no2)c1,–,?,–,–,–,?,–,–,–
